Here are results for 17 compounds from PubChem BioAssay (EPA / NIEHS).

Records with an inconclusive call do not appear. Activity calls are given as the source filed them. The calls were made as follows: active = hit-call score of the fitted dose curve at least 0.9, where 1 is the maximum; inconclusive = response in the unintended direction; inactive = score below 0.9.

For assay [1], the target named is human Protein Tyrosine Phosphatase Non-receptor Type 9 (PTPN9), PTPN9 (gene 5780) (UniProt P43378). The experiment in a line: NVS_ENZ_hPTPN9: NovaScreen (NVS) Enzymatic Assay for human Protein Tyrosine Phosphatase Non-receptor Type 9 (PTPN9) (AID 2283209). The essentials: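 Sf9-expressed enzyme in a cell-free assay, fluorescence read 1.33 h after dosing with mobility-shift separation of substrate and product. Tested at 25 uM in duplicate, then up to 50 uM; signal loss versus DMSO.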

Assay [2] has as its target human Protein Tyrosine Phosphatase Non-receptor Type 6 (PTPN6), PTPN6 (gene 5777) (UniProt P29350). The experiment in a line: NVS_ENZ_hPTPN6: NovaScreen (NVS) Enzymatic Assay for human Protein Tyrosine Phosphatase Non-receptor Type 6 (PTPN6) (AID 2283210). The essentials:
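Cell-free assay with recombinant PTPN6 expressed in SF9 cells, fluorescent substrate, product separated from substrate by electrophoretic mobility shift; read 1.33 hours after dosing. Primary screen in duplicate at 25 uM, actives retested in concentration series; DMSO baseline.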

Assay [3] deals with human Raf-1 Proto-Oncogene, serine/threonine Kinase (RAF1), RAF1 (gene 5894) (UniProt P04049). In words: NVS_ENZ_hRAF1: NovaScreen (NVS) Enzymatic Assay for human Raf-1 Proto-Oncogene, serine/threonine Kinase (RAF1) (AID 2283216). Summed up:
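Cell-free recombinant kinase with specific fluorescent substrate, product separated by electrophoretic mobility shift; read 1 h after dosing. Primary screen at 25 uM in duplicate; hits then run in concentration-response up to 50 uM, fitted as loss of signal versus DMSO.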

Assay [4] has as its target human Sirtuin 3 (SIRT3), SIRT3 (gene 23410) (UniProt Q9NTG7). The experiment in a line: NVS_ENZ_hSIRT3: NovaScreen (NVS) Enzymatic Assay for human Sirtuin 3 (SIRT3) (AID 2283222). The essentials: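 Cell-free enzyme assay with recombinant protein and fluorescent substrate, product separated by electrophoretic mobility shift; read 1 hour after dosing. Screened in duplicate at 25 uM, then singleton concentration-response up to 50 uM; loss of signal versus DMSO.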

The target in assay [5] is human Protein Tyrosine Phosphatase Non-receptor Type 4 (PTPN4), PTPN4 (gene 5775) (UniProt P29074). The experiment in a line: NVS_ENZ_hPTPN4: NovaScreen (NVS) Enzymatic Assay for human Protein Tyrosine Phosphatase Non-receptor Type 4 (PTPN4) (AID 2283208). The essentials: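 Cell-free assay of PTPN4 expressed in Sf9 cells, using a fluorescent substrate with product separated by mobility shift; read 1.33 h after dosing. Single-point screen at 25 uM, then concentration-response up to 50 uM. Loss of signal relative to DMSO.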

Assay [6] deals with human Protein Tyrosine Phosphatase Non-receptor Type 1 (PTPN1), PTPN1 (gene 5770) (UniProt P18031). In words: NVS_ENZ_hPTPN1: NovaScreen (NVS) Enzymatic Assay for human Protein Tyrosine Phosphatase Non-receptor Type 1 (PTPN1) (AID 2283201). Summed up: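 Cell-free fluorogenic-substrate activity assay on recombinant enzyme, read 1.33 h after dosing by fluorescence and electrophoretic mobility shift; loss of signal vs DMSO baseline. Primary screen in duplicate at 25 uM, hits then run in concentration-response up to 50 uM.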

Assay [7] has as its target human Phosphatase and Tensin Homolog (PTEN), PTEN (gene 5728) (UniProt P60484). In words: NVS_ENZ_hPTEN: NovaScreen (NVS) Enzymatic Assay for human Phosphatase and Tensin Homolog (PTEN) (AID 2283203). Summed up: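 Cell-free recombinant human PTEN with fluorescent substrate; product separated by electrophoretic mobility shift and read by fluorescence 1 h after dosing. Primary screen in duplicate at 25 uM, actives followed in concentration series versus DMSO.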

Assay [8] deals with human Rho Associated Coiled-coil Containing Protein Kinase 1 (ROCK1), ROCK1 (gene 6093) (UniProt Q13464). In words: NVS_ENZ_hROCK1: NovaScreen (NVS) Enzymatic Assay for human Rho Associated Coiled-coil Containing Protein Kinase 1 (ROCK1) (AID 2283214). Summed up:
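Cell-free recombinant human ROCK1 activity assay; fluorescent substrate and product separated by electrophoretic mobility shift, read 1 h after dosing. Screened in duplicate at 25 uM; loss of signal versus DMSO baseline scored as inhibition.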

Assay [9] concerns the target human Protein Tyrosine Phosphatase Non-receptor Type 2 (PTPN2), PTPN2 (gene 5771) (UniProt P17706). The experiment in a line: NVS_ENZ_hPTPN2: NovaScreen (NVS) Enzymatic Assay for human Protein Tyrosine Phosphatase Non-receptor Type 2 (PTPN2) (AID 2283207). The essentials:
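Cell-free recombinant enzyme with fluorescent substrate, product separated by electrophoretic mobility shift; read 1 h after dosing. Primary screen single concentration (25 uM) in duplicate; actives followed in concentration series; loss of signal versus DMSO.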

Assay [10] deals with human Sirtuin 1 (SIRT1), SIRT1 (gene 23411) (UniProt Q96EB6). In words: NVS_ENZ_hSIRT1: NovaScreen (NVS) Enzymatic Assay for human Sirtuin 1 (SIRT1) (AID 2283219). The essentials:
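Cell-free recombinant SIRT1 with a fluorescent substrate; substrate and product separated by electrophoretic mobility shift and read by fluorescence intensity, 1 h after dosing. Primary screen at 25 uM in duplicate; hits re-run in concentration-response up to 50 uM, relative to DMSO.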

Assay [11] addresses Tyrosine-protein phosphatase non-receptor type 11 (Homo sapiens) (UniProt Q06124). The experiment in a line: NVS_ENZ_hPTPN11: NovaScreen (NVS) Enzymatic Assay for human Protein Tyrosine Phosphatase Non-receptor Type 11 (PTPN11) (AID 2283202). The essentials:
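Recombinant human PTPN11 activity on a fluorescent substrate, with substrate/product separated by electrophoretic mobility shift; read 0.5 h after dosing, loss of signal vs DMSO. Duplicate 25 uM screen, then concentration-response up to 50 uM.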

Assay [12] concerns the target Tyrosine-protein phosphatase non-receptor type 12 (Homo sapiens) (UniProt Q05209). The experiment in a line: NVS_ENZ_hPTPN12: NovaScreen (NVS) Enzymatic Assay for human Protein Tyrosine Phosphatase Non-receptor Type 12 (PTPN12) (AID 2283204). The essentials: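 Single-concentration duplicates (25 uM) preceded singleton concentration-response up to 50 uM for chemicals passing threshold. Cell-free recombinant PTPN12 activity was read 1.33 h after dosing via fluorescence after mobility-shift separation; loss of signal versus DMSO.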

In assay [13] the target is Tyrosine-protein phosphatase non-receptor type 14 (Homo sapiens) (UniProt Q15678). In words: NVS_ENZ_hPTPN14: NovaScreen (NVS) Enzymatic Assay for human Protein Tyrosine Phosphatase Non-receptor Type 14 (PTPN14) (AID 2283206). Summed up:
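Cell-free recombinant human PTPN14 with fluorescent substrate, read 0.5 h after dosing by fluorescence and electrophoretic mobility shift separating substrate from product. Primary screen at 25 uM in duplicate; hits run to 50 uM maximum; loss of signal versus DMSO.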

For assay [14], the target named is human Protein Tyrosine Phosphatase Receptor Type B (PTPRB), PTPRB (gene 5787) (UniProt P23467). The experiment in a line: NVS_ENZ_hPTPRB: NovaScreen (NVS) Enzymatic Assay for human Protein Tyrosine Phosphatase Receptor Type B (PTPRB) (AID 2283211). The essentials:
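Recombinant human PTPRB with a fluorescent substrate, product separated by electrophoretic mobility shift; read 1 h after dosing. Primary screen in duplicate at 25 uM; actives then retested in concentration series; loss of signal versus DMSO.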

Assay [15] has as its target human Protein Tyrosine Phosphatase Receptor Type F (PTPRF), PTPRF (gene 5792) (UniProt P10586). The experiment in a line: NVS_ENZ_hPTPRF: NovaScreen (NVS) Enzymatic Assay for human Protein Tyrosine Phosphatase Receptor Type F (PTPRF) (AID 2283213). Summed up:
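Cell-free fluorescence enzyme assay with recombinant protein and substrate; product separated by electrophoretic mobility shift. Read 1 h after dosing, single 25 uM duplicate screen, then concentration-response up to 50 uM; loss of signal vs DMSO.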

The target of assay [16] is human Protein Tyrosine Phosphatase Receptor Type M (PTPRM), PTPRM (gene 5797) (UniProt P28827). In words: NVS_ENZ_hPTPRM: NovaScreen (NVS) Enzymatic Assay for human Protein Tyrosine Phosphatase Receptor Type M (PTPRM) (AID 2283215). The essentials:
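Cell-free recombinant PTPRM with fluorogenic substrate; product separated from substrate by electrophoretic mobility shift and read by fluorescence, 1.33 h after dosing. Primary screen single concentration (25 uM) in duplicate; actives retested in concentration series; loss of signal versus DMSO.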

The target of assay [17] is human SRC Proto-Oncogene, Non-receptor Tyrosine Kinase (SRC), SRC (gene 6714) (UniProt P12931). In words: NVS_ENZ_hSRC: NovaScreen (NVS) Enzymatic Assay for human SRC Proto-Oncogene, Non-receptor Tyrosine Kinase (SRC) (AID 2283223). Summed up: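 Cell-free kinase activity assay with fluorescent substrate, product separated by electrophoretic mobility shift, read 1 h after dosing. Duplicate single point at 25 uM, then concentration-response up to 50 uM; loss of signal versus DMSO.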

The target of assay [18] is Tyrosine-protein phosphatase non-receptor type 13 (Homo sapiens) (UniProt Q12923). The experiment in a line: NVS_ENZ_hPTPN13: NovaScreen (NVS) Enzymatic Assay for human Protein Tyrosine Phosphatase Non-receptor Type 13 (PTPN13) (AID 2283205). Summed up: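 Cell-free assay of recombinant human PTPN13 with a fluorescent substrate, product separated by electrophoretic mobility shift and read 0.5 h after dosing. Primary screen at 25 uM in duplicate, then concentration-response up to 50 uM. Loss of signal fitted against DMSO.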

Assay [19] concerns the target human Sirtuin 2 (SIRT2), SIRT2 (gene 22933) (UniProt Q8IXJ6). The experiment in a line: NVS_ENZ_hSIRT2: NovaScreen (NVS) Enzymatic Assay for human Sirtuin 2 (SIRT2) (AID 2283217). Summed up: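 Cell-free recombinant human SIRT2, fluorescent substrate with product separated by electrophoretic mobility shift, 1 hr. Screened in duplicate at 25 uM; hits rerun singly in concentration-response up to 50 uM, relative to DMSO.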

Sequence of human Sirtuin 3 (SIRT3), SIRT3 (gene 23410) (Q9NTG7 whole entry, looked up): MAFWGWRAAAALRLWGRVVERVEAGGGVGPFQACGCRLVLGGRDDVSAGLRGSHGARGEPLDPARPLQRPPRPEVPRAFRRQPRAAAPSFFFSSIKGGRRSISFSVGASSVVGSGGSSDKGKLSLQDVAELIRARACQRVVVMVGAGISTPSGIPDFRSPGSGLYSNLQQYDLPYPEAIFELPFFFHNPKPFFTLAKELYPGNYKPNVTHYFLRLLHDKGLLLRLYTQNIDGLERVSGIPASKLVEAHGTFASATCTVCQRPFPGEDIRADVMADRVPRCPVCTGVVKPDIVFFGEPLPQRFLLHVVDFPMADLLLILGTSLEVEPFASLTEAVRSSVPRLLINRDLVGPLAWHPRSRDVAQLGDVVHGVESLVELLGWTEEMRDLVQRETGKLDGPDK
Sequence of human Protein Tyrosine Phosphatase Non-receptor Type 4 (PTPN4), PTPN4 (gene 5775) (P29074 whole entry, looked up): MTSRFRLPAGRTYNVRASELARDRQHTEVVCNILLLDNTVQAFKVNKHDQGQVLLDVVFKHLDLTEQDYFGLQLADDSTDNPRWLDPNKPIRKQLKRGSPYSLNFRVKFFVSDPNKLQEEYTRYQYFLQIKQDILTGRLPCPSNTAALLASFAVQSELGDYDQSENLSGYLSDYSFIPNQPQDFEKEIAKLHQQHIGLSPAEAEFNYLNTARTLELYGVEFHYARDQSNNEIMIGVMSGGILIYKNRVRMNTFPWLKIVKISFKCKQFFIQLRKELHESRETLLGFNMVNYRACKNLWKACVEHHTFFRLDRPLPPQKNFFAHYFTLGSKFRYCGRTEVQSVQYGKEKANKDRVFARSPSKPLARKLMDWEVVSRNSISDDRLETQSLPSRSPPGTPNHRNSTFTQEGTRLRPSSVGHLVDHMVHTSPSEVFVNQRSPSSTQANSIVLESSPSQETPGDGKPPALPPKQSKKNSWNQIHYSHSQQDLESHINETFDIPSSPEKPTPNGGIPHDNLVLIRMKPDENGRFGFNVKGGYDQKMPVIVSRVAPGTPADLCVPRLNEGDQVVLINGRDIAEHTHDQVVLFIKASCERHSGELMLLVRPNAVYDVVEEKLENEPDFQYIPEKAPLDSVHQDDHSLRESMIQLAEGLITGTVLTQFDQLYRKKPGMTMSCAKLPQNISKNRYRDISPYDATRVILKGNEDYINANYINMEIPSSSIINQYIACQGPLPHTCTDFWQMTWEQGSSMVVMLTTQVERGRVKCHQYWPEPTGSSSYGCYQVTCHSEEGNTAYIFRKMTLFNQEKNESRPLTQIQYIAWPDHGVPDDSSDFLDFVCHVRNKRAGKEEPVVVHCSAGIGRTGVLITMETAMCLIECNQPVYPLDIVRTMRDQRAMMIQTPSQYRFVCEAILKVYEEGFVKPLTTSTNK
Sequence of human Protein Tyrosine Phosphatase Non-receptor Type 2 (PTPN2), PTPN2 (gene 5771) (P17706 whole entry, looked up): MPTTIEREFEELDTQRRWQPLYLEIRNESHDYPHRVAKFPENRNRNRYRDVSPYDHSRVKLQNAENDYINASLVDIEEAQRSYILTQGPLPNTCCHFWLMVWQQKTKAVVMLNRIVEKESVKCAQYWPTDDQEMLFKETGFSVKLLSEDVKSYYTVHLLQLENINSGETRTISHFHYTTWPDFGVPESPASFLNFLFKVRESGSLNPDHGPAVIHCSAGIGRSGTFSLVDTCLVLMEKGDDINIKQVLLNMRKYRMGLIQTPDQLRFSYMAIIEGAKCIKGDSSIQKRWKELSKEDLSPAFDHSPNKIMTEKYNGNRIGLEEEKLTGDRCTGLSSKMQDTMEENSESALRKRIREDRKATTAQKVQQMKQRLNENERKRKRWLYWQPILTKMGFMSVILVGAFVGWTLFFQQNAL
Sequence of human Raf-1 Proto-Oncogene, serine/threonine Kinase (RAF1), RAF1 (gene 5894) (P04049 whole entry, looked up): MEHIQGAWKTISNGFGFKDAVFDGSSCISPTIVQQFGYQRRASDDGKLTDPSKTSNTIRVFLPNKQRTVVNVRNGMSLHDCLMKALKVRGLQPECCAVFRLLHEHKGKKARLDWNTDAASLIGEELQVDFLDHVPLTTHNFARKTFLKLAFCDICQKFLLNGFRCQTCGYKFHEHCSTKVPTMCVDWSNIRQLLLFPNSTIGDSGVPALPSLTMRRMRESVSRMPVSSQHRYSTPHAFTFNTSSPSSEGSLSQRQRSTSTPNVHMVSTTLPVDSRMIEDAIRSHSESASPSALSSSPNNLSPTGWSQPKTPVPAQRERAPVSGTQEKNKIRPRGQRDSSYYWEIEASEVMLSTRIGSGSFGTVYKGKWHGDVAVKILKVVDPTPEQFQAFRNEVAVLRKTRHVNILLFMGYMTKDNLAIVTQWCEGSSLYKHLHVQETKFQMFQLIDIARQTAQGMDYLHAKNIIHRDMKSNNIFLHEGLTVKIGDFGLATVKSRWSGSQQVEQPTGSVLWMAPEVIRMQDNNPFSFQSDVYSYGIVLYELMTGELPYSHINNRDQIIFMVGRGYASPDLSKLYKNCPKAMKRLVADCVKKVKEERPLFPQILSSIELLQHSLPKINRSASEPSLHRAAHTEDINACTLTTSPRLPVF
Sequence of human Protein Tyrosine Phosphatase Receptor Type M (PTPRM), PTPRM (gene 5797) (P28827 whole entry, looked up): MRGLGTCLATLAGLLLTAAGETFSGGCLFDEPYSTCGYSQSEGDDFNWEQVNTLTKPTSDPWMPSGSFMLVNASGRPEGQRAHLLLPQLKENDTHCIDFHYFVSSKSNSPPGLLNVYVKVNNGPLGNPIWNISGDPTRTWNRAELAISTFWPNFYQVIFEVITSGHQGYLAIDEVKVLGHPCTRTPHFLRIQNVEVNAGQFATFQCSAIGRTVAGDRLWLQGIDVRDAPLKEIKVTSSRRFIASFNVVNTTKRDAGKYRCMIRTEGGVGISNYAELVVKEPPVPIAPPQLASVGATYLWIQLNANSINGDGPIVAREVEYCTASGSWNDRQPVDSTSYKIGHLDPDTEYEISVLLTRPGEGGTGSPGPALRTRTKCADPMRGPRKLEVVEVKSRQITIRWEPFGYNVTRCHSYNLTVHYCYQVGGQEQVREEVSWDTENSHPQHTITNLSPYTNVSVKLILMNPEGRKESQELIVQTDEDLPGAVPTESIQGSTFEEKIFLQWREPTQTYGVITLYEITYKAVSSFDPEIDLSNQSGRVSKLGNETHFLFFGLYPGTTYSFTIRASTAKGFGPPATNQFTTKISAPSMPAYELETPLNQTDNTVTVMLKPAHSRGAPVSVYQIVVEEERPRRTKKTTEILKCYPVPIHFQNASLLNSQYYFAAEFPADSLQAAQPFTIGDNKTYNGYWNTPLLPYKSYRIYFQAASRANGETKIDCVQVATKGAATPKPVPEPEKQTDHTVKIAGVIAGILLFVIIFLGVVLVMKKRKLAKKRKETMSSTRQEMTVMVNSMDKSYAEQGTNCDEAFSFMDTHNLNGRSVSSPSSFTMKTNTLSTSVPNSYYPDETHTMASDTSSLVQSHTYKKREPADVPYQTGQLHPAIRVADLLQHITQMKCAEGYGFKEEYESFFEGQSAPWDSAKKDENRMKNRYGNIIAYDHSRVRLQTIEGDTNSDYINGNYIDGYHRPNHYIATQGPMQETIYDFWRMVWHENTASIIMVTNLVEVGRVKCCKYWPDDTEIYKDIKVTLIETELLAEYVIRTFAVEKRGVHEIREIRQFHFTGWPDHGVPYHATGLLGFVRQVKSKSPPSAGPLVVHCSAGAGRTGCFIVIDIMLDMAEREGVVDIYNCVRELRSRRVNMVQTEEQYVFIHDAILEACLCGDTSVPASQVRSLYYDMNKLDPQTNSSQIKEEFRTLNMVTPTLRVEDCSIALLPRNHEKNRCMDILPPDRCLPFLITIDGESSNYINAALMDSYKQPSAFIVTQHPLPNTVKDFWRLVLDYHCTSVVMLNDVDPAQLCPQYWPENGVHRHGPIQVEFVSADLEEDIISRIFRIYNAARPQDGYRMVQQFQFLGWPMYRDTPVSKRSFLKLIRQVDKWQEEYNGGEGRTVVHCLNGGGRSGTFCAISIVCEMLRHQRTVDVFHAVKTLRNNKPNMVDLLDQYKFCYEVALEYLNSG
Sequence of human Protein Tyrosine Phosphatase Non-receptor Type 9 (PTPN9), PTPN9 (gene 5780) (P43378 whole entry, looked up): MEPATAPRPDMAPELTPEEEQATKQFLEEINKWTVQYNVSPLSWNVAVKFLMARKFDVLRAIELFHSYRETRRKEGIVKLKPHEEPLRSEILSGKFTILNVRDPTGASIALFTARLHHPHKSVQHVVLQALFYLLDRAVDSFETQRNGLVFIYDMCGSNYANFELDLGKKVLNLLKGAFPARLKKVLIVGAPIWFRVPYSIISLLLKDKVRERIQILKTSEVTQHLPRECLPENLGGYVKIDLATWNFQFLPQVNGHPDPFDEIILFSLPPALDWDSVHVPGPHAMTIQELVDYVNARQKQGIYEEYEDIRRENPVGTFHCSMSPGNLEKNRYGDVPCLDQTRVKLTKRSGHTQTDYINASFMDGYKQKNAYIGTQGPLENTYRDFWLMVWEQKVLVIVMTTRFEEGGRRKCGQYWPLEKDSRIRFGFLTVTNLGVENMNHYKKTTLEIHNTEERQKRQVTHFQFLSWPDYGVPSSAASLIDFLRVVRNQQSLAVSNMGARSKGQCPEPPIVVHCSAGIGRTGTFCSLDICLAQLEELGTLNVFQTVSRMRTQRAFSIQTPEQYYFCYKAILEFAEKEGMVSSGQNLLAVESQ
Sequence of human Protein Tyrosine Phosphatase Non-receptor Type 6 (PTPN6), PTPN6 (gene 5777) (P29350 whole entry, looked up): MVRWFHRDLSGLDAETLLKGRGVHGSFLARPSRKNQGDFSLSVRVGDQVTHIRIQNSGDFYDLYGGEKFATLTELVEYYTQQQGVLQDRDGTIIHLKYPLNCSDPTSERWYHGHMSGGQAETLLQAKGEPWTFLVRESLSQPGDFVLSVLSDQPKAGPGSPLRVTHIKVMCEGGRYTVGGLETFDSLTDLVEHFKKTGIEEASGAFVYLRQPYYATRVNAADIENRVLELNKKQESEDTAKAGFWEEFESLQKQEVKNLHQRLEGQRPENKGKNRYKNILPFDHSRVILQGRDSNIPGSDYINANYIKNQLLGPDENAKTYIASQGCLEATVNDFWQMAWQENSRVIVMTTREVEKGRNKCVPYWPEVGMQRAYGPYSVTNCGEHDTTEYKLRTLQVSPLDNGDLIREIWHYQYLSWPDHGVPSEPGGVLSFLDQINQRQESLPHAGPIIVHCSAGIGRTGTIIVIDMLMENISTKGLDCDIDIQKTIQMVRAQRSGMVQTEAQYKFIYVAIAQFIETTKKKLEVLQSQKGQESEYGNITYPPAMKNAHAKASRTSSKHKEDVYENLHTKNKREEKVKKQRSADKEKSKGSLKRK

As to `C=CCC1=C(C)C(OC(=O)C2C(C=C(C)C)C2(C)C)CC1=O` (stereo not given), the compound was called inactive in assay [1], in assay [2], in assay [3] and in assay [4].
For `O=C(O)c1nc(Cl)ccc1Cl`, in assay [3], the call was inactive.
Consider `CC(C)(C)c1ccc(CSc2cnn(C(C)(C)C)c(=O)c2Cl)cc1`, for which the AC50 in assay [1] was 17 µM (active).
Turning to `Cc1c(F)c(F)c(COC(=O)C2C(/C=C(\Cl)C(F)(F)F)C2(C)C)c(F)c1F` (stereo not given), the outcome in assay [5] and in assay [1] was inactive.
Take `COP(=S)(OC)Oc1nc(Cl)c(Cl)cc1Cl`: the compound was called inactive in [6].
As for `CNC(=O)ON=CC(C)(C)SC`, in [3], the call was inactive.
With `CON(C)C(=O)Nc1ccc(Cl)c(Cl)c1`, the compound was called inactive in assay [7] and in assay [8].
As for `O=C(O)COc1nc(Cl)c(Cl)cc1Cl`, in assay [9], the compound was classed as inactive.
For `C#CCOS(=O)OC1CCCCC1Oc1ccc(C(C)(C)C)cc1` (stereo not given), the compound was classed as inactive in assay [7].
Take `CS/C(C)=N/OC(=O)N(C)SN(C)C(=O)O/N=C(\C)SC`: the AC50 in assay [10] was 6.69 µM (active).
As for `CNC(=S)S`, the compound was called inactive in assay [11], in assay [12], in [13], in assay [9], in [2] and in assay [14]. In addition, the call in [16] and in assay [17] was inactive. Moreover, the AC50 in assay [1] was 13.5 µM (active); in assay [15], 15.5 µM (active).
As for `CCON=C(CC)C1=C(O)CC(c2c(C)cc(C)cc2C)CC1=O` (stereo not given), in assay [3], the compound was classed as inactive.
As to `N#Cc1nn(-c2c(Cl)cc(C(F)(F)F)cc2Cl)c(N)c1S(=O)C(F)(F)F` (stereo not given), the call in [4] was inactive.
As for `COc1nc(C)nc(NC(=O)NS(=O)(=O)c2ccccc2Cl)n1`, the call in assay [9], in [5], in [1], in [14] and in assay [16] was inactive.
With `CO/C=C(/C(=O)OC)c1ccccc1Oc1cc(Oc2ccccc2C#N)ncn1`, in assay [18], the AC50 is 0.113 µM (active). Moreover, the result in [19] and in assay [4] was inactive.
In the case of `CCCCOC(=O)c1ccccc1C(=O)OCCCC`, the compound was classed as inactive in assay [11], in assay [13], in assay [2] and in assay [3].
For the compound `COc1nc(NC(C)C)nc(NC(C)C)n1`, in assay [14], the result was inactive.
